PubChem BioAssay AID1159580 (chemical genetic matrix, 2015)
Screen size: about 5,500 compounds; about 2,000 (36%) were called active. Another 18% or so got no clear call; they are omitted. Some of the results follow. Values without a mark were called inactive. Cut-off read from the data, not from the text of the source: active = normalized growth mostly below about 0.91 (no sharp cut-off); inconclusive = no clear call, values can overlap the other calls; inactive = mostly above about 0.92.

Assay: chemical genetic growth profiling, strain panel (AID 1159580);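 note: tested at 20 µM; growth read once vehicle control cultures reached saturation at 30 °C; 1 = growth at the plate median or of vehicle wells; lower values mean less growth of the strain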
Details: growth OD

O=c1cc(C(F)(F)F)[nH]c2cc(Cl)cc(Cl)c12
normalized growth (S. cerevisiae deletion strains, locus YAL013W, strain DEP1, stronger effect = lower value): 0.59 (active)
normalized growth (S. cerevisiae deletion strains, locus YBR229C, strain ROT2, stronger effect = lower value): 0.47 (active)
normalized growth (S. cerevisiae deletion strains, locus YCL061C, strain MRC1, stronger effect = lower value): 0.649 (active)
normalized growth (S. cerevisiae deletion strains, locus YDL101C, strain DUN1, stronger effect = lower value): 0.513 (active)
normalized growth (S. cerevisiae deletion strains, locus YDR150W, strain NUM1, stronger effect = lower value): 0.627 (active)
normalized growth (S. cerevisiae deletion strains, locus YEL061C, strain CIN8, stronger effect = lower value): 0.745 (active)
normalized growth (S. cerevisiae deletion strains, locus YGR078C, strain PAC10, stronger effect = lower value): 0.475 (active)
normalized growth (S. cerevisiae deletion strains, locus YHR030C, strain SLT2, stronger effect = lower value): 0.564 (active)
normalized growth (S. cerevisiae deletion strains, locus YHR087W, strain rtc3, stronger effect = lower value): 0.544 (active)
normalized growth (S. cerevisiae deletion strains, locus YJL187C, strain SWE1, stronger effect = lower value): 1.01
normalized growth (S. cerevisiae deletion strains, locus YJR043C, strain POL32, stronger effect = lower value): 0.697 (active)
normalized growth (S. cerevisiae deletion strains, locus YJR075W, strain HOC1, stronger effect = lower value): 0.514 (active)
normalized growth (S. cerevisiae deletion strains, locus YLR039C, strain RIC1, stronger effect = lower value): 0.356 (active)
normalized growth (S. cerevisiae deletion strains, locus YLR058C, strain SHM2 (second series), stronger effect = lower value): 0.694 (active)
normalized growth (S. cerevisiae deletion strains, locus YLR085C, strain ARP6, stronger effect = lower value): 0.487 (active)
normalized growth (S. cerevisiae deletion strains, locus YLR262C, strain YPT6, stronger effect = lower value): 0.428 (active)
normalized growth (S. cerevisiae deletion strains, locus YML094W, strain GIM5, stronger effect = lower value): 0.854 (active)
normalized growth (S. cerevisiae deletion strains, locus YMR219W, strain ESC1, stronger effect = lower value): 0.612 (active)
normalized growth (S. cerevisiae deletion strains, locus YMR263W, strain SAP30, stronger effect = lower value): 0.456 (active)
normalized growth (S. cerevisiae deletion strains, locus YMR307W, strain GAS1, stronger effect = lower value): 0.561 (active)
normalized growth (S. cerevisiae deletion strains, locus YNL128W, strain TEP1, stronger effect = lower value): 0.881 (active)
normalized growth (S. cerevisiae deletion strains, locus YNL153C, strain GIM3, stronger effect = lower value): 0.534 (active)
normalized growth (S. cerevisiae deletion strains, locus YNL298W, strain CLA4 (second series), stronger effect = lower value): 0.742 (active)
normalized growth (S. cerevisiae deletion strains, locus YNL322C, strain KRE1, stronger effect = lower value): 0.798 (active)
normalized growth (S. cerevisiae deletion strains, locus YNR030W, strain Alg12, stronger effect = lower value): 0.664 (active)
normalized growth (S. cerevisiae deletion strains, locus YPL055C, strain LGE1, stronger effect = lower value): 0.523 (active)
normalized growth (S. cerevisiae deletion strains, locus YPL241C, strain CIN2, stronger effect = lower value): 0.748 (active)
normalized growth (S. cerevisiae deletion strains, locus YPR135W, strain CTF4, stronger effect = lower value): 0.714
normalized growth (S. cerevisiae strains, strain wild type, stronger effect = lower value): 0.836 (active)
